Laboratory results from PubChem BioAssay (Tox21).
Records with an inconclusive call do not appear. The source made the active and inactive calls. Unless noted, calls follow the shape of the dose curve; as a rule, active = well fitted curve in the direction sought with a large enough effect in the repeat runs; inconclusive = weak or mixed curves; inactive = no such curve, though single readings can be large; an effect the other way counts as inactive or inconclusive.

Key:
[1] = qHTS assay to identify small molecule agonists of the hypoxia (HIF-1) signaling pathway - cell viability counter screen (AID 1224844; calls by dose curve; also: nearly all actives have a fitted effect of over 50% in size)
Outline: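 Tox21 10K compounds were added to HRE-bla ME-180 cells (0.5% dialyzed FBS) and incubated 17 hrs at 37C; ATP-based CellTiter-Glo luminescence then reported cell viability in the same wells.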

[2] = qHTS assay to identify small molecule agonists of the hypoxia (HIF-1) signaling pathway (AID 1224846; active = well fitted activation curve with a large enough effect in the signal ratio in the repeat runs, not every such curve was filed as active; the % refers to the signal ratio)
Outline: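 Steps: seed ME-180 HRE-bla cells (2,000/well, 0.5% dialyzed FBS); incubate 5 hrs at 37C; pin-transfer compounds or DMSO; incubate 17 hrs; add LiveBLAzer B/G substrate CCF4-AM; measure reporter activation by FRET.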

[3] = qHTS assay to identify small molecule agonists of H2AX - cell viability counter screen (AID 1224847; calls by dose curve; also: top concentration of the series differs between compounds; nearly all actives have a fitted effect of over 30% in size)
Outline: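 Cytotoxicity counter screen in wild-type CHO-K1 cells: a 3 hr compound treatment at 37C across 15 concentrations, followed by CellTiter-Glo luminescence to gauge viable cells.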

[4] = qHTS RealTime-Glo MT Cell Viability Assay in HepG2 cells - 24 hour (AID 1224867); also: nearly all actives have a fitted effect of over 50% in size
Outline: (§1)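 Luminescence read-out: viable HepG2 cells reduce a prosubstrate to a NanoLuc substrate, giving a signal proportional to live cell number. Reads taken at 0, 8, 16, 24, 32 and 40 h of compound exposure at 37 C.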

[5] = qHTS RealTime-Glo MT Cell Viability Assay in HEK293 cells - 32 hour (AID 1224868); also: top concentration of the series differs between compounds; nearly all actives have a fitted effect of over 50% in size
Outline: (§2)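 Nonlytic real-time viability readout: viable cells convert prosubstrate to NanoLuc substrate, giving luminescence proportional to live cell number. HEK293, 600 cells/well, compound added after 5 h, continuous culture at 37 C.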

[6] = A CellTox Green Cytotoxicity Assay to monitor cytotoxicity in HEK293 cells - 0 hour (AID 1224869); also: nearly all actives have a fitted effect of over 50% in size
Outline: (§3)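 Cytotoxicity was tracked continuously in HEK293 cells by a DNA-binding dye excluded from viable cells. Compounds were transferred in DMSO 5 h after seeding; fluorescence was recorded at intervals up to 40 h.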

[7] = qHTS RealTime-Glo MT Cell Viability Assay in HepG2 cells - 40 hour (AID 1224870); also: nearly all actives have a fitted effect of over 50% in size
Outline: (§4)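 Real-time viability: cells seeded at 600 per well together with NanoLuc and cell-permeant prosubstrate, compounds added after 5 h incubation. Luminescence tracked at 0, 8, 16, 24, 32 and 40 h of exposure.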

[8] = qHTS RealTime-Glo MT Cell Viability Assay in HEK293 cells - 16 hour (AID 1224872)
Outline: as §2

[9] = qHTS RealTime-Glo MT Cell Viability Assay in HepG2 cells - 8 hour (AID 1224873); also: nearly all actives have a fitted effect of over 55% in size
Outline: as §4

[10] = qHTS RealTime-Glo MT Cell Viability Assay in HEK293 cells - 40 hour (AID 1224874); conditions: RealTime-Glo luminescence; max response: stronger effect = lower value; also: nearly all actives have a fitted effect of over 50% in size
Outline: (§5)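 Nonlytic bioluminescent viability monitoring. HEK293 at 600 cells/well with reagent; 5 h settle; compound transfer by pintool; plates held at 37 C and read at set time points.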

[11] = A CellTox Green Cytotoxicity Assay to monitor cytotoxicity in HEK293 cells - 24 hour (AID 1224875); also: series mostly up to about 77 µM; nearly all actives have a fitted effect of over 45% in size
Outline: as §3

[12] = A CellTox Green Cytotoxicity Assay to monitor cytotoxicity in HepG2 cells - 16 hour (AID 1224876); also: nearly all actives have a fitted effect of over 45% in size
Outline: (§6)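 Real-time, homogeneous cytotoxicity readout: dead-cell DNA staining by CellTox Green in HepG2 monolayers, fluorescence measured at timed intervals up to 40 h of continuous compound exposure.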

[13] = qHTS RealTime-Glo MT Cell Viability Assay in HepG2 cells - 32 hour (AID 1224877); also: nearly all actives have a fitted effect of over 55% in size
Outline: as §1

[14] = A CellTox Green Cytotoxicity Assay to monitor cytotoxicity in HepG2 cells - 24 hour (AID 1224878); also: nearly all actives have a fitted effect of over 45% in size
Outline: as §6

[15] = A CellTox Green Cytotoxicity Assay to monitor cytotoxicity in HepG2 cells - 40 hour (AID 1224879); also: nearly all actives have a fitted effect of over 40% in size
Outline: as §6

[16] = qHTS RealTime-Glo MT Cell Viability Assay in HEK293 cells - 0 hour (AID 1224880); also: top concentration of the series differs between compounds; nearly all actives have a fitted effect of over 45% in size
Outline: as §5

[17] = A CellTox Green Cytotoxicity Assay to monitor cytotoxicity in HEK293 cells - 40 hour (AID 1224871); also: nearly all actives have a fitted effect of over 45% in size
Outline: as §3

[18] = qHTS assay to identify small molecule agonists of H2AX (AID 1224845; active = well fitted activation curve with a large enough effect in the signal ratio in the repeat runs, not every such curve was filed as active; the % refers to the signal ratio)
Outline: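 Phospho-H2AX Ser139 measured by HTRF (ex 320 nm; em 665 and 620 nm) after 24 hr antibody incubation. Compounds, 15 concentrations, 0.76% DMSO, were applied to CHO-K1 cells for 3hr at 37C before lysis.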
% is scaled to controls: 0 for no effect and ±100 for the full control effect.

CCOP(=S)(OCC)Oc1cc(-c2ccccc2)on1
inactive: Potency [1] | outcome [2] | Potency [3] | Potency [4] | Potency [5] | Potency [6] | Potency [7] | Potency [8] | Potency [9] | max response [10] -12.9% | Potency [11] | Potency [12] | Potency [13] | Potency [14] | Potency [15] | outcome [16]

Cc1ncc(CNC(=O)N(CCCl)N=O)c(N)n1
inactive: Potency [1] | Potency [3] | Potency [4] | Potency [5] | Potency [6] | Potency [7] | Potency [17] | max response [10] 2.69% | Potency [11] | Potency [12] | Potency [13] | Potency [14] | Potency [15] | outcome [16]

CCC/C(=N\OCC)C1=C(O)CC(CC(C)SCC)CC1=O (centres undefined)
inactive: Potency [1] | outcome [2] | Potency [4] | Potency [6] | Potency [7] | Potency [9] | Potency [11] | Potency [12] | Potency [13] | Potency [14] | Potency [15] | outcome [16]

C(CCOCC1CO1)COCC1CO1 (centres undefined)
inactive: Potency [18] | Potency [3] | Potency [6] | Potency [7] | Potency [8] | Potency [9] | Potency [11] | Potency [12] | Potency [13] | Potency [14] | Potency [15] | outcome [16]
